Source: PubChem BioAssay
Where “and” joins values, the source holds several entries; their conditions need not be identical. Equal values may be shown once. Calls of active or inactive are those of the source.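 How the source made its calls, unless noted: active means normalized viability below 100% at a tested concentration; inactive means the rest.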

Legend:
[1] = stimulators of nuclear beta-catenin in C2C12, primary screen, imaging, WNT3A-conditioned medium, mouse C2C12, NPC library (AID 1117326; in the data active means nuclear beta-catenin stimulation mostly above about 4.2%, no sharp cut-off; inactive means mostly below about 10%); details: stronger effect = higher value
[2] = stimulators of insulin release from INS-1E, primary screen, cell-based, 5 mM glucose, NPC library (AID 1117329;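 active means compound raises insulin release from rat beta cells at 5 mM glucose, no numeric limit stated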); details: rat INS-1E insulin secretion, at 10 µM, stronger effect = higher value
[3] = growth inhibition of GSK3B-pretreated HCT116 cells – cell-based, CellTiter-Glo, 0.2 to 20 µM (AID 1117336;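 active means compounds lowering colon cancer cell viability after pretreatment blocking the GSK3B kinase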); details: HCT116 viability after GSK3B inhibitor, at 20 µM, stronger effect = higher value
[4] = inhibition of endothelial tube formation, primary screen, imaging, VEGF stimulated, CD31 staining, tube area, NPC library (AID 1117340;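 active means compound that reduces growth-factor-driven endothelial tube area in a mixed cell culture, no cutoff stated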); details: VEGF-stimulated ADSC/ECFC co-culture, at 10 µM, stronger effect = higher value
[5] = glucagon-like peptide 1 release enhancers, primary assay, NCI-H716 cell line, NPC library (AID 1117341;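 active means compound raises GLP1 secretion from the human gut endocrine cells, with no numeric limit stated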); details: NCI-H716 cells, at 10 µM, stronger effect = higher value
[6] = HCT116 colon cancer cell growth inhibition, primary screen, CellTiter-Glo luminescence, NPC library (AID 1117342;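 active means compounds that lower survival of HCT116 colon cancer cells in the luminescence readout, no numeric limit stated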); details: at 20 µM (top of the series)
[7] = CellTiter-Glo luminescent readout of SW480 viability loss, NPC library primary (AID 1117343;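 active means compounds that lower viability of the colon cancer cells in the luminescence readout, with no numeric limit stated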); details: CellTiter-Glo luminescence; at 20 µM (top of the series) unless noted
[8] = decreased DLD-1 cellular survival, CellTiter-Glo luminescent readout, NPC compound collection, primary HTS (AID 1117346;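 active means compounds that lower survival of DLD-1 colon cancer cells in the luminescence readout, no cutoff given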); details: DLD-1 viability, CellTiter-Glo luminescence; at 20 µM (top of the series)
[9] = survival rescue of mitochondrial mutant cells in low glucose, primary screen, MELAS cybrids, Rieske KO mouse fibroblasts, CellTiter-Glo (AID 1508586;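 active means mean z-score across replicates of 1.96 or higher in either the MELAS or the Rieske mutant cell line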;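 further: z relative to plate mean and SD of compound and empty wells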)
[10] = circadian clock period modulators, cell-based, LOPAC library, luminescence reporter (AID 2774; call rule not given here;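 further: values are relative to mean of DMSO wells on each plate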); details: circadian reporter cells, at 7 µM, actives lie on both sides
[11] = hESC survival regulators, cell-based (AID 493140; call rule not given here;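 further: cells exposed to compounds for four days before counting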); details: human embryonic stem cell survival screen; stronger effect = higher value
[12] = liver-stage malaria parasite growth inhibition, primary screen, cell-based, HepG2, luciferase luminescence, HepG2 viability (AID 624349; in the data active means parasite load remaining mostly below about 12%, no sharp cut-off; inactive means mostly above about 10%;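 further: 100% = mean of DMSO negative control wells on the same plate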); details: P. berghei liver stage in HepG2, luciferase luminescence, concentration not given here; parasite load remaining: stronger effect = lower value; viability: measured here: HepG2 viability without parasites
[13] = phospholipid biosynthesis inhibitors in animal cells, primary screen, cell-based, LOPAC library, screen 4 (AID 1347384; call rule not given here); details: phospholipid biosynthesis inhibition screen, at 10 µM
[14] = viability rescue of complex I mutant cybrids, primary screen, cell-based, galactose medium, ATP luminescence (AID 1645843;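 active means z-score of at least 1.8 in each of two replicates, scored against plate mean and spread of sample wells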;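 further: positive z means more ATP and so rescue of galactose-driven cybrid death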); details: complex I mutant cybrid cells, 72 h, stronger effect = higher value
[15] = molecular target: NAD(+) hydrolase SARM1 (Homo sapiens) (UniProt Q6SZW1); test: SARM1 TIR NADase inhibitors, cell lysate, NAD-Glo luminescence (AID 1508614;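 active means compound whose remaining NAD level is above about 45 nM, limit read from the data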); details: SAM-TIR HEK293T lysate NADase, at 1 µM, stronger effect = higher value
[16] = modifiers of HSF1 nuclear foci, imaging, Selleck Cancer Library (AID 1347162; in the data active means plate-normalised HSF1 focus index below about 0.46); details: human cells, at 10 µM; SSMD: measured here: HSF1 foci SSMD mean; cell count: measured here: cell number; plate-normalised HSF1 focus index: stronger effect = lower value
[17] = ovarian cancer cell viability with rucaparib, profiling panel, oncology-focused library, rucaparib conditional (AID 1508598); details: patient-derived ovarian cancer cells, CellTiter-Glo viability, 144 h, stronger effect = lower value
[18] = MELAS cybrid survival, CellTiter-Glo 48 h, stronger effect = higher value
[19] = Rieske KO mouse fibroblast survival, CellTiter-Glo 72 h

NAD(+) hydrolase SARM1 (Homo sapiens), sequence (Q6SZW1 whole entry, looked up): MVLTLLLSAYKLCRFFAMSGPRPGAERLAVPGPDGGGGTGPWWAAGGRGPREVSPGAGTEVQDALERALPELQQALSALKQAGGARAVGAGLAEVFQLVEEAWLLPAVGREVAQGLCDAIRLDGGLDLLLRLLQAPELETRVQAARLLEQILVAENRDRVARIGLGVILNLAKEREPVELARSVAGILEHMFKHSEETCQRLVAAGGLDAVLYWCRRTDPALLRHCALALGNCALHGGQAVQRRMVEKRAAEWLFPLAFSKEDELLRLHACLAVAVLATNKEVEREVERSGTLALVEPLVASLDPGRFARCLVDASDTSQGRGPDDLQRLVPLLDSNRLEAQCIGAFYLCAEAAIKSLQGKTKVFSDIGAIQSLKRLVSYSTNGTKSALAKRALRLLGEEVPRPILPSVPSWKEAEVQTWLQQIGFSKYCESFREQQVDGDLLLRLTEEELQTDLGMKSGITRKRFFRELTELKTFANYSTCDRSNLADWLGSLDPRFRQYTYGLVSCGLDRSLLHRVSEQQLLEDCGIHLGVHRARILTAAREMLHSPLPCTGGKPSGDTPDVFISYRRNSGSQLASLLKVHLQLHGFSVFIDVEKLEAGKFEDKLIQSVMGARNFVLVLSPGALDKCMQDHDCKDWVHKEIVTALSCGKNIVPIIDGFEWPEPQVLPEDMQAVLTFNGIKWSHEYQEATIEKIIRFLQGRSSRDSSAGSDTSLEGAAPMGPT

Clc1cc(Cl)c(OCC#CI)cc1Cl
8.41: z-score [9, 19]
active: nuclear beta-catenin stimulation ([1]; at 10 µM) 62.3% | viability decrease [3] 93.8% | tube area decrease [4] 106% | inhibition of viability [6] 92% | viability decrease (inhibition) [7] 100% | viability decrease (inhibition) [8] 98.1%
inactive: insulin secretion stimulation [2] 9.6% | GLP1 secretion stimulation [5] -0.7%
21.7%: nuclear beta-catenin stimulation ([1]; stimulation, at 2 µM)
-0.965: z-score [9, 18]

O=C1NCN(c2ccccc2)C12CCN(CCCC(c1ccc(F)cc1)c1ccc(F)cc1)CC2
89.8% and 100%: viability [12]
active: viability decrease [3] 99.7% | tube area decrease [4] 109% | inhibition of viability [6] 99.6% | viability decrease (inhibition) [7] 103% | viability decrease (inhibition) [8] 102%
0.391 and -0.284: z-score [9, 19]
2.1%: nuclear beta-catenin stimulation ([1]; stimulation, at 2 µM)
inactive: period change [10] -0.085 h | survival [11] 0.417 | parasite load remaining [12] 45.3% and 31.6% | nuclear beta-catenin stimulation ([1]; at 10 µM) 31.6% | insulin secretion stimulation [2] 2.5% | GLP1 secretion stimulation [5] -0.5% | outcome [13] | z-score [9, 18] -1.7 and 0.321 | z-score [14] -0.995 and -1.48

C[C@]1(Cn2ccnn2)[C@H](C(=O)O)N2C(=O)C[C@H]2S1(=O)=O
-0.0503: z-score [9, 19]
0.1%: nuclear beta-catenin stimulation ([1]; stimulation, at 2 µM)
inactive: nuclear beta-catenin stimulation ([1]; at 10 µM) -1.1% | insulin secretion stimulation [2] 10.1% | viability decrease [3] -2.3% | tube area decrease [4] -6% | GLP1 secretion stimulation [5] 1.9% | inhibition of viability [6] 3.3% | viability decrease (inhibition) [7] 17.8% | viability decrease (inhibition) [8] -1.5% | z-score [9, 18] -0.126 | remaining NAD [15] 10 nM

O=C(NCCCN1CCOCC1)c1ccc(Cl)cc1
inactive: nuclear beta-catenin stimulation ([1]; at 10 µM) 0.6% | insulin secretion stimulation [2] 1.5% | viability decrease [3] 1.5% | tube area decrease [4] 12.7% | GLP1 secretion stimulation [5] -0.3% | inhibition of viability [6] 0% | viability decrease (inhibition) [7] 18.6% | viability decrease (inhibition) [8] 1.05% | remaining NAD [15] 10 nM
1%: nuclear beta-catenin stimulation ([1]; stimulation, at 2 µM)

O=C(O)CCCCC(=O)O
inactive: nuclear beta-catenin stimulation ([1]; at 10 µM) 0.3% | insulin secretion stimulation [2] -0.6% | viability decrease [3] -6.5% | tube area decrease [4] -7.7% | GLP1 secretion stimulation [5] 1.4% | inhibition of viability [6] -4.8% | viability decrease (inhibition) [7] 25% | viability decrease (inhibition) [8] 11.8% | remaining NAD [15] 10 nM
-0.9%: nuclear beta-catenin stimulation ([1]; stimulation, at 2 µM)

O=C(CCCl)NCCc1ccccc1
inactive: nuclear beta-catenin stimulation ([1]; at 10 µM) -0.5% | insulin secretion stimulation [2] 1.5% | viability decrease [3] -9.9% | tube area decrease [4] -1.9% | GLP1 secretion stimulation [5] -1.9% | inhibition of viability [6] -2.8% | viability decrease (inhibition) [7] -1.5% | remaining NAD [15] 10 nM
active: viability decrease (inhibition) [8] -7.5%
0.2%: nuclear beta-catenin stimulation ([1]; stimulation, at 2 µM)

Cn1c(=O)c2c(ncn2CC(=O)O)n(C)c1=O
inactive: nuclear beta-catenin stimulation ([1]; at 10 µM) -0.1% | insulin secretion stimulation [2] 0.95% | viability decrease [3] 20.3% | tube area decrease [4] -15.7% | GLP1 secretion stimulation [5] -0.7% | inhibition of viability [6] 12.3% | viability decrease (inhibition) [7] 0.4% | viability decrease (inhibition) [8] -5.4% | z-score [9, 18] 0.592
0.00475: z-score [9, 19]
-1%: nuclear beta-catenin stimulation ([1]; stimulation, at 2 µM)

CC(CN(C)C)C(C)(O)Cc1ccc(Cl)cc1 (configuration not stated)
-0.8%: nuclear beta-catenin stimulation ([1]; stimulation, at 2 µM)
inactive: nuclear beta-catenin stimulation ([1]; at 10 µM) -2% | insulin secretion stimulation [2] 7.5% | viability decrease [3] -15% | tube area decrease [4] 7.9% | GLP1 secretion stimulation [5] -2% | inhibition of viability [6] 17.4% | viability decrease (inhibition) [7] -0.8% | viability decrease (inhibition) [8] -9.1% | z-score [9, 18] 0.453
-0.0123: z-score [9, 19]

O=C1NCCN1CCN1CCC(c2cn(-c3ccc(F)cc3)c3ccc(Cl)cc23)CC1
inactive: nuclear beta-catenin stimulation ([1]; at 10 µM) 5.7% | insulin secretion stimulation [2] 5.2% | GLP1 secretion stimulation [5] -1.3% | z-score [9, 18] -0.903
0.1%: nuclear beta-catenin stimulation ([1]; stimulation, at 2 µM)
0.239: z-score [9, 19]
active: viability decrease [3] 99.9% | tube area decrease [4] 100% | inhibition of viability [6] 100% | viability decrease (inhibition) [7] 103% | viability decrease (inhibition) [8] 102%

CN1CC[C@H](c2c(O)cc(O)c3c(=O)cc(-c4ccccc4Cl)oc23)[C@H](O)C1
inactive: insulin secretion stimulation [2] 2.75% | GLP1 secretion stimulation [5] 6.7% | plate-normalised HSF1 focus index [16] 1.07 | viability ([17]; at 0.000305 µM, OCI-C5x cells, with rucaparib 10 µM, 100% = cells with rucaparib alone) 109% | viability ([17]; at 0.000305 µM, OCI-C5x cells, without rucaparib) 112% | viability ([17]; at 0.00122 µM, OCI-C5x cells, without rucaparib) 107% | viability ([17]; at 0.00488 µM, OCI-C5x cells, without rucaparib) 109% | viability ([17]; at 0.00488 µM, OCI-P5x cells, without rucaparib) 103%
76.1%: nuclear beta-catenin stimulation ([1]; stimulation, at 2 µM)
active: nuclear beta-catenin stimulation ([1]; at 10 µM) 72.1% | viability decrease [3] 73.7% | tube area decrease [4] 110% | inhibition of viability [6] 54.4% | viability decrease (inhibition) [7] 62.3% | viability decrease (inhibition) [8] 78.5% | viability ([17]; at 0.000305 µM, OCI-P5x cells, with rucaparib 20 µM, 100% = cells with rucaparib alone) 56.8% | viability ([17]; at 0.000305 µM, OCI-P5x cells, without rucaparib) 15.2% | viability ([17]; at 0.00122 µM, OCI-C5x cells, with rucaparib 10 µM, 100% = cells with rucaparib alone) 93.2% | viability ([17]; at 0.00122 µM, OCI-P5x cells, with rucaparib 20 µM, 100% = cells with rucaparib alone) 62% | viability ([17]; at 0.00122 µM, OCI-P5x cells, without rucaparib) 15.8% | viability ([17]; at 0.00488 µM, OCI-C5x cells, with rucaparib 10 µM, 100% = cells with rucaparib alone) 92.5% | viability ([17]; at 0.00488 µM, OCI-P5x cells, with rucaparib 20 µM, 100% = cells with rucaparib alone) 97.7% | viability ([17]; at 0.0195 µM, OCI-C5x cells, with rucaparib 10 µM, 100% = cells with rucaparib alone) 66% | viability ([17]; at 0.0195 µM, OCI-C5x cells, without rucaparib) 80% | viability ([17]; at 0.0195 µM, OCI-P5x cells, with rucaparib 20 µM, 100% = cells with rucaparib alone) 67.9% | viability ([17]; at 0.0195 µM, OCI-P5x cells, without rucaparib) 70.9% | viability ([17]; at 0.0781 µM, OCI-C5x cells, with rucaparib 10 µM, 100% = cells with rucaparib alone) 28.7% | viability ([17]; at 0.0781 µM, OCI-C5x cells, without rucaparib) 22.9% | viability ([17]; at 0.0781 µM, OCI-P5x cells, with rucaparib 20 µM, 100% = cells with rucaparib alone) 35.2% | viability ([17]; at 0.0781 µM, OCI-P5x cells, without rucaparib) 23.5% | viability ([17]; at 0.313 µM, OCI-C5x cells, with rucaparib 10 µM, 100% = cells with rucaparib alone) 12% | viability ([17]; at 0.313 µM, OCI-C5x cells, without rucaparib) 10.8% | viability ([17]; at 0.313 µM, OCI-P5x cells, with rucaparib 20 µM, 100% = cells with rucaparib alone) 21% | viability ([17]; at 0.313 µM, OCI-P5x cells, without rucaparib) 12.5% | viability ([17]; at 1.25 µM, OCI-C5x cells, with rucaparib 10 µM, 100% = cells with rucaparib alone) 10.1% | viability ([17]; at 1.25 µM, OCI-C5x cells, without rucaparib) 10.5% | viability ([17]; at 1.25 µM, OCI-P5x cells, with rucaparib 20 µM, 100% = cells with rucaparib alone) 16.2% | viability ([17]; at 1.25 µM, OCI-P5x cells, without rucaparib) 13.2% | viability ([17]; at 5 µM, OCI-C5x cells, with rucaparib 10 µM, 100% = cells with rucaparib alone) 13.5% | viability ([17]; at 5 µM, OCI-C5x cells, without rucaparib) 11.4% | viability ([17]; at 5 µM, OCI-P5x cells, with rucaparib 20 µM, 100% = cells with rucaparib alone) 14.2% | viability ([17]; at 5 µM, OCI-P5x cells, without rucaparib) 10.5%
1.33: SSMD [16]
6730: cell count [16]
